Inconclusive results are not listed. Calls of active or inactive are those of the source. Unless noted, the call rests on the fitted dose curve; in most records, active means well fitted curve in the direction sought with a large enough effect in the repeat runs; inconclusive means weak or mixed curves; inactive means no such curve, though single readings can be large; an effect the other way counts as inactive or inconclusive.
Tests used:
[1] = qHTS assay to identify aromatase inhibitors - cell viability counter screen (AID 743084);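 further: cells stimulated with testosterone during compound exposure; nearly all actives have a fitted effect of over 55% in size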
[2] = qHTS assay to identify small molecule that activate the aryl hydrocarbon receptor (AhR) signaling pathway - cell viability counter screen (AID 743086);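 further: HepG2 liver cells carrying the AhR DRE luciferase reporter; series mostly up to about 70 µM; nearly all actives have a fitted effect of over 45% in size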
Procedure, shortened: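 HepG2-AhR-luc (HG2L7.5c1) cells, 4000/well, treated 24 h at 37 C with compound; viability measured as CellTiter-Fluor fluorescence after 30 min in the same wells as the luciferase read.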

[3] = qHTS assay for small molecule activators of the heat shock response signaling pathway - cell viability counter screen (AID 743209); further: nearly all actives have a fitted effect of over 50% in size
Procedure, shortened: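 Luminescence from CellTiter-Glo, added after the beta-lactamase FRET read, gave the viability signal. Cells were HSE-bla HeLa treated with DMSO-dissolved compounds for 5 h at 37 C following overnight plating.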

[4] = qHTS assay for small molecule activators of the heat shock response signaling pathway (AID 743210; active means well fitted activation curve with a large enough effect in the signal ratio in the repeat runs, with a control signal flat, not every such curve was filed as active; the % refers to the signal ratio; further: series mostly up to about 63 µM)
Procedure, shortened: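 HSE-bla HeLa cells (beta-lactamase reporter under heat shock response elements), plated overnight, then exposed to compounds 5 h at 37 C; LiveBLAzer B/G FRET substrate added, 2.5 h at room temperature, fluorescence intensity read.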

[5] = target: Peroxisome proliferator-activated receptor delta (Homo sapiens) (UniProt Q03181); experiment: qHTS assay to identify small molecule agonists of the peroxisome proliferator-activated receptor delta (PPARd) signaling pathway (AID 743212; calls by dose curve)
Procedure, shortened: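 GeneBLAzer UAS-bla HEK293H cells carrying a PPARδ construct were exposed to compounds at 37 °C. Beta-lactamase activity was read by FRET fluorescence after 2 h at room temperature with LiveBLAzer B/G substrate.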

[6] = qHTS assay to identify small molecule antagonists of the peroxisome proliferator-activated receptor delta (PPARd) signaling pathway - cell viability counter screen (AID 743213); further: nearly all actives have a fitted effect of over 50% in size
Procedure, shortened: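 In this counter screen, HEK293H cells carrying a UAS-beta-lactamase reporter are co-treated with test compounds and 300 nM L165041 (final) for 17 h at 37 C; cell viability is quantified by CellTiter-Glo luminescence.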

[7] = qHTS assay to identify small molecule antagonists of the farnesoid-X-receptor (FXR) signaling pathway - cell viability counter screen (AID 743221; active means well fitted cell-killing curve with a large enough effect in the repeat runs, not every such curve was filed as active; further: nearly all actives have a fitted effect of over 50% in size)
Procedure, shortened: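 HEK 293T FXR-bla cells, 5 h pre-incubation; compound + CDCA 50 uM final, 16 h, 37 C; beta-lactamase FRET read first, then CellTiter-Glo luminescence, 30 min RT.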

[8] = target: Vitamin D3 receptor (Homo sapiens) (UniProt P11473); experiment: qHTS assay to identify small molecule agonists of the vitamin D receptor (VDR) signaling pathway (AID 743222; calls by dose curve)
Procedure, shortened: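 VDR-bla cells, 2,000/well; 4 h preincubation 37C; cpd (DMSO) 16 h; LiveBLAzer B/G substrate 2 h RT; fluorescence intensity read.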

[9] = qHTS assay to identify small molecule antagonists of the peroxisome proliferator-activated receptor gamma (PPARg) signaling pathway - cell viability counter screen (AID 743194); details: Potency: co-treated with 50 nM rosiglitazone; further: nearly all actives have a fitted effect of over 55% in size
Procedure, shortened: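 Cytotoxicity counter screen in PPARg-bla HEK293H cells, same wells as reporter assay. Compounds plus 50 nM rosiglitazone (final) for 17 h at 37 C, then viability read by CellTiter-Glo luminescence.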

[10] = qHTS assay for small molecule agonists of the antioxidant response element (ARE) signaling pathway - cell viability counter screen (AID 743203; calls by dose curve; further: nearly all actives have a fitted effect of over 55% in size)
Procedure, shortened: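 HepG2 cells carrying ARE-driven beta-lactamase; 2,000 cells/well; 5 hrs plating; compound pinned from DMSO; 16 hrs 37C/5% CO2; CellTiter-Glo added; 30 min RT; luminescence.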

[11] = qHTS assay to identify small molecule agonists of the peroxisome proliferator-activated receptor delta (PPARd) signaling pathway - cell viability counter screen (AID 743211); further: nearly all actives have a fitted effect of over 55% in size; further: potency means the concentration at half of the fitted maximal effect
Procedure, shortened: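 Read-out: CellTiter-Glo luminescence, 30 min RT, measured in the same wells as the beta-lactamase reporter. Cells: GeneBLAzer PPAR delta UAS-bla HEK293H, 3000 cells/well, compound exposure 17 h at 37C.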

[12] = target: Peroxisome proliferator-activated receptor delta (Homo sapiens) (UniProt Q03181); experiment: qHTS assay to identify small molecule antagonists of the peroxisome proliferator-activated receptor delta (PPARd) signaling pathway (AID 743215; active means well fitted inhibition curve with a large enough effect in the signal ratio in the repeat runs, not every such curve was filed as active; the % refers to the signal ratio;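 further: cells stimulated with agonist L165041 at 300 nM final during compound exposure; series mostly up to about 62 µM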)
Procedure, shortened: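 Read-out is beta-lactamase FRET fluorescence, measured 2 h after substrate addition at room temperature. Beforehand, UAS-bla HEK293H cells carrying the PPARd reporter were exposed to compounds with L165041 at 300 nM final for 17 h at 37 C.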

[13] = qHTS assay to identify small molecule agonists of the farnesoid-X-receptor (FXR) signaling pathway - cell viability counter screen (AID 743218); further: nearly all actives have a fitted effect of over 45% in size
Procedure, shortened: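 HEK 293T FXR-bla cells; 5 h pre-incubation, 16 h compound exposure at 37 C; LiveBLAzer substrate 2 h RT, then CellTiter-Glo 30 min RT, luminescence.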

[14] = target: Vitamin D3 receptor (Homo sapiens) (UniProt P11473); experiment: qHTS assay to identify small molecule antagonists of the vitamin D receptor (VDR) signaling pathway (AID 743223; active means well fitted inhibition curve with a large enough effect in the signal ratio in the repeat runs, not every such curve was filed as active; the % refers to the signal ratio)
Procedure, shortened: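 Beta-lactamase reporter read-out: FRET substrate fluorescence after 2 h at room temperature, following 16 h exposure of VDR-bla cells to test compound plus 3 nM (final) 1alpha,25-dihydroxyvitamin D3 agonist at 37C.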

[15] = qHTS assay for small molecule agonists of the antioxidant response element (ARE) signaling pathway (AID 743202; active means well fitted activation curve with a large enough effect in the signal ratio in the repeat runs, not every such curve was filed as active; the % refers to the signal ratio)
Procedure, shortened: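 ARE-bla HepG2 cells (beta-lactamase reporter under the antioxidant response element), plated 5 hours, then exposed to compounds 16 hours at 37 C. LiveBLAzer B/G FRET substrate added for 2 hours at room temperature; fluorescence intensity read.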

[16] = target: Aryl hydrocarbon receptor (Homo sapiens) (UniProt P35869); experiment: qHTS assay to identify small molecule that activate the aryl hydrocarbon receptor (AhR) signaling pathway (AID 743085); further: nearly all actives have a fitted effect of over 15% in size; further: potency means the concentration at half of the fitted maximal effect;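 on activation: HG2L7.5c1 human HepG2 liver cells with stably integrated DRE-driven firefly reporter; series mostly up to about 70 µM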
Procedure, shortened: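 Luminescence read-out: ONE-Glo reagent, 30 min at room temperature, in HG2L7.5c1 HepG2 reporter cells treated 24 h at 37C. Viability was measured beforehand by CellTiter-Fluor fluorescence after 30 min at 37C.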

[17] = target: Peroxisome proliferator-activated receptor gamma (Homo sapiens) (UniProt P37231); experiment: qHTS assay to identify small molecule agonists of the peroxisome proliferator-activated receptor gamma (PPARg) signaling pathway (AID 743094; active means well fitted activation curve with a large enough effect in the signal ratio in the repeat runs, not every such curve was filed as active; the % refers to the signal ratio)
Procedure, shortened: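 Beta-lactamase FRET fluorescence was the read-out after a 1 h room-temperature substrate step, following 17 h compound treatment at 37C of HEK293H cells expressing a UAS-driven bla reporter responsive to PPARg.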

[18] = target: Peroxisome proliferator-activated receptor gamma (Homo sapiens) (UniProt P37231); experiment: qHTS assay to identify small molecule antagonists of the peroxisome proliferator-activated receptor gamma (PPARg) signaling pathway (AID 743191; calls by dose curve; further: series mostly up to about 63 µM; nearly all actives have a fitted effect of over 30% in size)
Procedure, shortened: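 GeneBLAzer PPARg UAS-bla HEK293H cells, 5 h post-plating, exposed to compounds 17 h at 37C. LiveBLAzer B/G FRET substrate added for 1 h at room temperature; beta-lactamase reporter read by fluorescence intensity.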

[19] = target: Bile acid receptor (Homo sapiens) (UniProt Q96RI1); experiment: qHTS assay to identify small molecule antagonists of the farnesoid-X-receptor (FXR) signaling pathway (AID 743217; active means well fitted inhibition curve with a large enough effect in the signal ratio in the repeat runs, not every such curve was filed as active; the % refers to the signal ratio)
Procedure, shortened: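 HEK 293T FXR-UAS-bla, 5000 cells/well; compound + CDCA 50 uM final; 16 h, 37 °C; B/G FRET substrate 2 h RT; fluorescence.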

[20] = target: Bile acid receptor (Homo sapiens) (UniProt Q96RI1); experiment: qHTS assay to identify small molecule agonists of the farnesoid-X-receptor (FXR) signaling pathway (AID 743220; active means well fitted activation curve with a large enough effect in the signal ratio in the repeat runs, not every such curve was filed as active; the % refers to the signal ratio)
Procedure, shortened: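 Beta-lactamase reporter under UAS control in GeneBLAzer FXR HEK 293T cells (5000/well) measured with LiveBLAzer FRET substrate after 2 h at room temperature. Compound exposure lasted 16 h at 37C.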

Measured: Potency

Sequence of Aryl hydrocarbon receptor (Homo sapiens) (P35869 whole entry, looked up): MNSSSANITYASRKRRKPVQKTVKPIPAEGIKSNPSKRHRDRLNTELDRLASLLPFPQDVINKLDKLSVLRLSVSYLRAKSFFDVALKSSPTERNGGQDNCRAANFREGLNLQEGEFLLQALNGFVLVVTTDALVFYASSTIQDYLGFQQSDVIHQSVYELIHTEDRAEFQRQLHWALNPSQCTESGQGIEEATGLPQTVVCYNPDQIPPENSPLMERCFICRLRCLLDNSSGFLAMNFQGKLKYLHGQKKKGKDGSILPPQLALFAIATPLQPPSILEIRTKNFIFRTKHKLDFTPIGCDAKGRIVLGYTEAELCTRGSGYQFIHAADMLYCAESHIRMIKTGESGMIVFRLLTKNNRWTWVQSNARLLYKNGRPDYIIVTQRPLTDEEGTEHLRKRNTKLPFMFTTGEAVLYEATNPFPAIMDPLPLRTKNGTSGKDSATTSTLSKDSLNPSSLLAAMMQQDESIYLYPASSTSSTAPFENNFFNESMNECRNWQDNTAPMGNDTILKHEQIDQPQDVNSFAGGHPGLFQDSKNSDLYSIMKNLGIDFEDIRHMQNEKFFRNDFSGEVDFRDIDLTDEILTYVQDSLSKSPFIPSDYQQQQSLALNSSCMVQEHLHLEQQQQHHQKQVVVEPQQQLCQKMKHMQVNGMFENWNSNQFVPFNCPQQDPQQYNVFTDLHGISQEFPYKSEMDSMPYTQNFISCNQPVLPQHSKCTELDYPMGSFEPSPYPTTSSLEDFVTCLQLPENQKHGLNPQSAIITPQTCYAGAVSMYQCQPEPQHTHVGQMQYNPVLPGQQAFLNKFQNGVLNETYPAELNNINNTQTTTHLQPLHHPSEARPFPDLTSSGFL
Sequence of Peroxisome proliferator-activated receptor delta (Homo sapiens) (Q03181 whole entry, looked up): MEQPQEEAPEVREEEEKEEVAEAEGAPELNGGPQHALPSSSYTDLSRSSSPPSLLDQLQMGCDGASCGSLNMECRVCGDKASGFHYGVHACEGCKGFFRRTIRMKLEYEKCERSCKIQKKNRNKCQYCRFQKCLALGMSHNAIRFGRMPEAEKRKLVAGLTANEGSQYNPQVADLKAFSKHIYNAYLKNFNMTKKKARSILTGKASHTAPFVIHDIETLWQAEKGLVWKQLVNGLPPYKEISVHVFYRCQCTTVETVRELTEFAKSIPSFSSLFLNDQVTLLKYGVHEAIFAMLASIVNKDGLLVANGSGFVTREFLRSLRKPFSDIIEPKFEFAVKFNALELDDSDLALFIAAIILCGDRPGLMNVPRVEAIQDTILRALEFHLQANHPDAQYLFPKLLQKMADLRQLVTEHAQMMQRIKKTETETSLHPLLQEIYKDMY
Sequence of Peroxisome proliferator-activated receptor gamma (Homo sapiens) (P37231 whole entry, looked up): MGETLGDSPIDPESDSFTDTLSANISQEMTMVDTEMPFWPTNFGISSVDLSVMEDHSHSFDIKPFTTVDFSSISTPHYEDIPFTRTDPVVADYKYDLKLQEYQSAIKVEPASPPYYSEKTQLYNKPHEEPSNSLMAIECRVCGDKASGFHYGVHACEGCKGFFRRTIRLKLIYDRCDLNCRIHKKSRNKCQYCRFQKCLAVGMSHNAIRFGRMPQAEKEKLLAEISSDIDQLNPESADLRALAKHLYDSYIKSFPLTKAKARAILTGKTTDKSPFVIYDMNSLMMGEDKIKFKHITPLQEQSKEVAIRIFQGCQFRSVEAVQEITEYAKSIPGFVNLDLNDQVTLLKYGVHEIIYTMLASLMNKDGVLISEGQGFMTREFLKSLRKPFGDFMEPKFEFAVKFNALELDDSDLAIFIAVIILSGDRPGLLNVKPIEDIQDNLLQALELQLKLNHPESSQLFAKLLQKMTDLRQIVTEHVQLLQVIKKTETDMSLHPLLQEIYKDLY
Sequence of Bile acid receptor (Homo sapiens) (Q96RI1 whole entry, looked up): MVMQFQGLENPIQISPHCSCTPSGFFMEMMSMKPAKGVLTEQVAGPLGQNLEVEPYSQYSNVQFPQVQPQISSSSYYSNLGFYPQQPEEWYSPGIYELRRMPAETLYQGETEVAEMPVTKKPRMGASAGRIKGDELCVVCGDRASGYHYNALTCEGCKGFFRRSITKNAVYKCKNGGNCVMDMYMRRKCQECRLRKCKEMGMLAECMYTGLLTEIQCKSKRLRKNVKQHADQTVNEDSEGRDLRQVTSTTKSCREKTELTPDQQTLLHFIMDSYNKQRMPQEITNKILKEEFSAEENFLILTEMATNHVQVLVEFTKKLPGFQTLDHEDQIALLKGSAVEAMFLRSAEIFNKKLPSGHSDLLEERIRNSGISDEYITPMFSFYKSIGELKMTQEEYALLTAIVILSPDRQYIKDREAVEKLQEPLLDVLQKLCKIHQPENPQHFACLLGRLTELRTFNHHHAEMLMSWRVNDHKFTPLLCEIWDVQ
Sequence of Vitamin D3 receptor (Homo sapiens) (P11473 whole entry, looked up): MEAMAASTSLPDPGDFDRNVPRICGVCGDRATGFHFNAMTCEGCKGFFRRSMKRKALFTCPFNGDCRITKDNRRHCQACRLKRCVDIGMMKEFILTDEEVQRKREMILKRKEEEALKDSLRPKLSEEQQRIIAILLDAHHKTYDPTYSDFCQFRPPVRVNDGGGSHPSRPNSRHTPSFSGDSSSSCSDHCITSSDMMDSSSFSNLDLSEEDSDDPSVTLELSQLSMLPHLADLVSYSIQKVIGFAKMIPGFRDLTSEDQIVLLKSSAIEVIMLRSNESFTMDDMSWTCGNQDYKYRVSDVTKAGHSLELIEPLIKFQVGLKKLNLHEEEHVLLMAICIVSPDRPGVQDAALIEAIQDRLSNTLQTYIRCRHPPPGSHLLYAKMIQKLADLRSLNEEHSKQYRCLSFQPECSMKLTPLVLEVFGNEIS

c1cc[c]([Hg][c]2ccccc2)cc1
inactive: [1] | [2] | [3] | [4] | [5] | [6] | [7] | [8]

CC1CCC(=O)O1 (stereo unspecified)
inactive: [2] | [9] | [10] | [3] | [4] | [11] | [5] | [6] | [12] | [13] | [7] | [8] | [14]

CC(C(=O)c1ccccc1)N(C)C (stereo unspecified)
inactive: [9] | [15] | [10] | [3] | [4] | [11] | [5] | [12] | [13] | [7]

CC(C)(C)NCC(O)c1cc(Cl)c(N)c(Cl)c1 (stereo unspecified)
inactive: [16] | [2] | [17] | [18] | [9] | [15] | [10] | [3] | [4] | [11] | [19] | [13] | [20] | [7] | [8] | [14]

C[C@]12CC[C@H]3[C@@H](CCC4=CC(=O)CC[C@@]43C)[C@@H]1CC[C@@H]2C(=O)O
inactive: [9] | [10] | [3] | [4] | [11] | [6] | [19] | [13] | [20] | [7] | [8]

CN1C[C@@H](NS(=O)(=O)N(C)C)C[C@@H]2c3cccc4c3c(cn4C)C[C@H]21
inactive: [2] | [9] | [15] | [10] | [3] | [4] | [11] | [5] | [12] | [13] | [7] | [8]

CN1CCC(N(Cc2ccccc2)c2ccccc2)CC1
inactive: [18] | [9] | [10] | [3] | [4] | [5] | [12] | [7] | [8] | [14]
active: [11] 26.6 µM

O=[N+]([O-])c1cc(Cl)c(Cl)c(Cl)c1
inactive: [16] | [2] | [17] | [9] | [10] | [4] | [11] | [6] | [12] | [19] | [20] | [7] | [8] | [14]

CCC(=O)C(CCN(C)C)(c1ccccc1)c1ccccc1
inactive: [18] | [9] | [15] | [10] | [3] | [4] | [11] | [12] | [13] | [7] | [8] | [14]

CC1COC2(c3ccccc3Cl)c3cc(Cl)ccc3NC(=O)CN12 (stereo unspecified)
inactive: [18] | [9] | [10] | [3] | [4] | [11] | [5] | [6] | [12] | [13] | [7] | [8] | [14]

O=C(NCO)NCO
inactive: [16] | [2] | [17] | [18] | [9] | [15] | [10] | [3] | [4] | [11] | [6] | [13] | [8]

Clc1ccccc1N1CCNCC1
inactive: [18] | [9] | [10] | [3] | [4] | [11] | [5] | [6] | [12] | [13]

Nc1c(Br)cc([N+](=O)[O-])cc1[N+](=O)[O-]
inactive: [9] | [10] | [3] | [4] | [11] | [6] | [12] | [19] | [13] | [20] | [8] | [14]
active: [16] 13.8 µM

— PubChem BioAssay (Tox21)
